Bioassay records deposited in PubChem BioAssay by Broad Institute.
Compounds with a hit are over-represented: about 7.4% of the library has one in this group of screens.
YB-1 expr inh – inhibitors of YB-1 gene expression, primary screen, cell-based, fluorescence; delta delta Cp (YB-1 minus CDIP) (test concentration not listed); 30,000 tested, 0.37% active; U2OS, qRT-PCR YB-1 vs CDIP delta delta Cp, 16 h; active compounds read high; zero = DMSO, each unit about twofold;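 active = delta delta Cp rounded down to an integer at or above 3, about 3 SD of DMSO wells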;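 also: higher means less YB-1 transcript or more CDIP transcript relative to DMSO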
Hedgehog inh – Hedgehog pathway signaling inhibitors, primary screen, luminescence, Shh-LIGHT2 cells, Gli-luciferase; inhibition, % (test concentration not listed); AID 2313, 2010; Shh-LIGHT2 Gli-luciferase reporter, 30 h; 22,000 tested, 2.1% active;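 active = mean inhibition across valid replicates above about 65%, limit read from the data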;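 also: pathway switched on by Shh-conditioned medium diluted 1 in 25 in low serum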
NOMO-1 viab – NOMO-1 AML cell viability reduction, primary screen, STK33 inhibitor project, CellTiter-Glo luminescence | NOMO-1 AML viability, 72 h | inhibition, % (no concentration beside the values) | 37,000 tested, 7.5% active; in the data active = inhibition above about 80%
PD-1 reverse act – activators reversing PD-1 mediated T-cell inhibition, primary screen, luminescence, primary human CD4 T cells, PD-L1 beads; CellTiter-Glo 96 h; activation, % (concentration not given with the values); 29,000 tested, under 10 active; AID 2316, 2010; call rule not given here;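 also: 0% = median vehicle wells and 100% = positive control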
MITF inhib – inhibitors of MITF, primary screen, MITF inhibitor project, cell-based, luminescence | TRPM1 promoter luciferase, 24 h | inhibition, % (test concentration not listed) | 37,000 tested, 0.28% active; in the data active = inhibition above about 85%;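 also: human melanocyte line stably carrying TRPM1 promoter luciferase reporter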
* marks the source's active call; other numbers are inactive results; ? = inconclusive; / = not tested or not shown.

SMILES	YB-1 expr inh	Hedgehog inh	NOMO-1 viab	PD-1 reverse act	MITF inhib
Cc1ccc(S(=O)(=O)N(C)C[C@@H]2Oc3c(NC(=O)Nc4ccc(C(F)(F)F)cc4)cccc3C(=O)N([C@H](C)CO)C[C@H]2C)cc1	-0.082	-5	?	-4	3
C[C@H]1CN([C@@H](C)CO)C(=O)c2cccc(NC(=O)Nc3ccc4c(c3)OCO4)c2O[C@@H]1CN(C)Cc1ccc(C(F)(F)F)cc1	-0.45	-6	110*	-3	42
Cc1cc(S(=O)(=O)NCCC(=O)O)ccc1F	/	/	4	2	0
CCOC(=O)CCS(=O)(=O)c1nc(-c2ccccc2)cc(C(F)(F)F)n1	/	/	115*	-16	61
C[C@@H]1CN([C@@H](C)CO)C(=O)c2cccc(NS(C)(=O)=O)c2O[C@@H]1CN(C)Cc1ccc(C(=O)Nc2ccccc2N)cc1	-0.047	/	123*	-1	16
Cc1ccc(Nc2nc(N)nc(CN3CCN(C(c4ccccc4)c4ccccc4)CC3)n2)cc1	/	/	89*	-9	47
CC(C)NC(=O)Nc1ccc2c(c1)C(=O)N([C@H](C)CO)C[C@H](C)[C@@H](CN(C)C(=O)Nc1cccc3ccccc13)O2	-0.33	-7	40	1	15
Cc1ccc(C(=O)Nc2cc3ccccc3oc2=O)cc1	0.41	19	139*	0	72
C[C@@H]1CN([C@@H](C)CO)C(=O)Cc2cc(NC(=O)CCC(F)(F)F)ccc2O[C@@H]1CN(C)Cc1ccc(C(=O)Nc2ccccc2N)cc1	-0.44	/	91*	0	5
C[C@H]1CN([C@@H](C)CO)C(=O)Cc2cc(NC(=O)Nc3ccc4c(c3)OCO4)ccc2O[C@H]1CN(C)Cc1ccc(-c2ccccc2)cc1	-0.42	/	92*	1	20
COc1ccc(NC(=O)N(C)C[C@H]2Oc3c(NC(=O)c4cnccn4)cccc3C(=O)N([C@H](C)CO)C[C@H]2C)cc1	0.53	-26	7	/	-7
C[C@@H]1CN([C@H](C)CO)C(=O)c2cc(NC(=O)Nc3ccc(C(F)(F)F)cc3)ccc2O[C@H]1CN(C)S(=O)(=O)c1ccccc1	-0.42	-9	52	3	-29
NC[C@@H]1O[C@H](C23CC4CC(CC(C4)C2)C3)Cc2c1ccc(O)c2O	-0.29	-7	107*	/	1
C[C@@H]1CN([C@H](C)CO)C(=O)c2cccc(NC(=O)Nc3ccc4c(c3)OCO4)c2O[C@@H]1CN(C)Cc1ccc(-c2ccccc2)cc1	-0.32	19	94*	-2	-8
CC(C)NC(=O)Nc1cccc2c1O[C@H](CN(C)Cc1ccc(C(F)(F)F)cc1)[C@H](C)CN([C@@H](C)CO)C2=O	0.69	-35	30	2	-1
C[C@@H]1C[C@H]2[C@@H]3CCC4=CC(=O)C=C[C@]4(C)[C@@]3(F)[C@@H](O)C[C@]2(C)[C@@]1(O)C(=O)CO	0.15	18	5	-3	-32
Cc1noc(C)c1S(=O)(=O)Nc1ccc2c(c1)C(=O)N([C@H](C)CO)C[C@@H](C)[C@@H](CN(C)Cc1ccc(C(=O)Nc3ccccc3N)cc1)O2	-0.7	/	108*	-3	7
COc1cc(NC(=O)COc2ccc(Br)cc2C)c(OC)cc1Cl	/	/	-19	1	-34
O=C(COc1ccc(Cl)cc1)Nc1cc(C(F)(F)F)ccc1N1CCOCC1	/	/	42	-3	-4
Cc1ccc(S(=O)(=O)Nc2cccc(C(=O)NC(C)(C)CO)c2)cc1	/	/	5	-2	16
O=C(NCCNc1ccc(C(F)(F)F)cc1[N+](=O)[O-])c1ccc(F)cc1	/	/	18	-2	0
C[C@H](CO)N1C[C@H](C)[C@H](CN(C)Cc2ccc(-c3ccccc3)cc2)Oc2c(NC(=O)Nc3ccc4c(c3)OCO4)cccc2C1=O	-0.12	-28	120*	-4	-17
C[C@@H]1CN([C@H](C)CO)C(=O)c2cccc(NC(=O)CCCCCC(=O)Nc3ccccc3N)c2O[C@H]1CN(C)Cc1ccncc1	-0.41	/	8	2	3
C[C@H]1CN([C@@H](C)CO)C(=O)c2cccc(NC(=O)c3nc4ccccc4s3)c2O[C@@H]1CN(C)Cc1ccc(Cl)c(Cl)c1	-0.15	53	86*	-6	36
C[C@@H]1O[C@@H](O[C@@H]2CC[C@@]3(C)C(CC[C@]4(C)C3CC=C3[C@@H]5CC(C)(C)CC[C@]5(C(=O)O[C@@H]5O[C@H](CO)[C@@H](O)[C@H](O)[C@H]5O)CC[C@]34C)[C@]2(C)CO)[C@H](O)[C@H](O[C@@H]2OC[C@@H](O)[C@H](O)[C@H]2O)[C@H]1O (some centres undefined)	-0.44	-25	10	1	5
SMILES	YB-1 expr inh	Hedgehog inh	NOMO-1 viab	PD-1 reverse act	MITF inhib
CC1CC(=O)[C@]2(C)CC[C@]3(C)C(C(=O)C(O)C4[C@@]5(C)CC[C@H](O)C(C)(C(=O)O)C5CC[C@]43C)C2C1C (some centres undefined)	0.95	82*	119*	-12	58
CN=C(NC#N)Nc1ccc(C2=NNC(=O)CC2C)cc1 (centres undefined)	0.18	28	8	11	-2
CC1(C)CC[C@]2(C(=O)O[C@@H]3O[C@H](CO)[C@@H](O)[C@H](O)[C@H]3O)CC[C@]3(C)C(=CCC4[C@@]5(C)C[C@H](O)[C@H](O[C@@H]6O[C@H](C(=O)O)[C@@H](O)[C@H](O)[C@H]6O)[C@@](C)(CO)C5CC[C@]43C)C2C1 (some centres undefined)	0.0072	-18	0	-1	2
Cc1cccc(-c2noc(CN(C(=O)c3ccc([N+](=O)[O-])c(C)c3)C(C)C)n2)c1	/	/	132*	-10	40
C=C(C)C(=O)O[C@H]1[C@H]2C(=C)C(=O)O[C@@H]2C[C@@H](C)[C@@H]2O[C@@H]2C(=O)[C@](C)(O)[C@@H]1OC(=O)C(=C)C	-0.54	100*	119*	-10	41
Cc1noc(C)c1S(=O)(=O)Nc1ccc2c(c1)CC(=O)N([C@H](C)CO)C[C@H](C)[C@H](CN(C)Cc1ccc(C(=O)Nc3ccccc3N)cc1)O2	-0.42	/	142*	-5	42
Cc1ccc(S(=O)(=O)N(C)C[C@@H]2Oc3ccc(NC(=O)Nc4ccc(F)cc4)cc3CC(=O)N([C@H](C)CO)C[C@@H]2C)cc1	-0.032	38	127*	-1	47
Cc1ccc(S(=O)(=O)Nc2ccc3c(c2)C(=O)N([C@H](C)CO)C[C@H](C)[C@@H](CN(C)Cc2ccccc2)OCCCC[C@@H](C)O3)cc1	0.027	68*	30	-3	-11
C[C@@H]1CN([C@H](C)CO)C(=O)CCCn2cc(nn2)CO[C@H]1CN(C)C(=O)CCC(F)(F)F	-0.24	/	/	/	/
